# Screening results from PubChem.
# Most compounds without a hit are left out; they make up all but 18% or so of the library.
# TDP1 block: inhibitors of human tyrosyl-DNA phosphodiesterase TDP1. Q9NUW8. recombinant TDP1, AlphaScreen DNA substrate cleavage. Potency, µM (doses to about 130 µM), most hits filed as inhibitors. 0.28% of 350,000 active. AID 485290; further: nearly all actives have a fitted effect of over 40% in size
#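 Recombinant E. coli-expressed Tdp1 (1 nM) preincubated with compound 15 min at RT, then 5'-biotin/3'-phosphotyrosine-FITC DNA substrate (15 nM) added for 5 min. AlphaScreen beads (10 ug/ml) added, 10 min RT; tyrosine-FITC cleavage read as signal loss.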
# DT40 TDP1 CPT: DT40-hTDP1 cell growth loss with CPT; chicken DT40 Tdp1-/-;hTDP1 cells + 20 nM CPT, ATP luminescence, 48 h; AID 686979; 12% of 420,000 active; Potency, µM (doses to about 46.2 µM), hits mostly inhibitors; further: nearly all actives have a fitted effect of over 55% in size
#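 Cell growth measured by CellTiter-Glo luminescence after a minimum 48 h, 37 C compound exposure with 20 nM CPT in Tdp1-knockout DT40 cells stably expressing hTDP1, seeded 400/well; qHTS titration format.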
# TDP1 cell noCPT: qHTS for Inhibitors of human tyrosyl-DNA phosphodiesterase 1 (TDP1): qHTS in cells in absence of CPT. 15% of 420,000 active. Potency, µM (doses to about 46.2 µM), hits mostly inhibitors. AID 686978, 2013. DT40 Tdp1-/- hTDP1 cells, no CPT, ATP luminescence, 48 h; further: nearly all actives have a fitted effect of over 55% in size
#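 Growth kinetics read by CellTiter-Glo luminescence after ≥48 hr at 37 °C. Cells: DT40 Tdp1-/- stably carrying human TDP1, 400 per well, compound exposure in the absence of CPT (DMSO vehicle).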
# VDR inhibitor: blocks the human vitamin D receptor; P11473; VDR-SRC2-3 peptide fluorescence polarization, 2 h; Potency, µM, most hits filed as inhibitors; 0.93% of 400,000 active; AID 504847
#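 Reagent solutions, kept cold and dark, are dispensed first; compounds are then pinned in at 23 nl, plates briefly spun, and incubated 2 h at ambient temperature. Inhibition of VDR–SRC2-3 peptide binding is read by fluorescence polarization.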
# GCN5L2 inh: GCN5L2 (KAT2A) acetyltransferase inhibition. Q92830. Potency, µM (doses to about 58.9 µM), actives largely listed as inhibitors. GCN5L2 HAT assay, ThioGlo1 CoA-SH fluorescence. 0.21% of 390,000 active
# Target sequence (Q92830 whole entry, looked up): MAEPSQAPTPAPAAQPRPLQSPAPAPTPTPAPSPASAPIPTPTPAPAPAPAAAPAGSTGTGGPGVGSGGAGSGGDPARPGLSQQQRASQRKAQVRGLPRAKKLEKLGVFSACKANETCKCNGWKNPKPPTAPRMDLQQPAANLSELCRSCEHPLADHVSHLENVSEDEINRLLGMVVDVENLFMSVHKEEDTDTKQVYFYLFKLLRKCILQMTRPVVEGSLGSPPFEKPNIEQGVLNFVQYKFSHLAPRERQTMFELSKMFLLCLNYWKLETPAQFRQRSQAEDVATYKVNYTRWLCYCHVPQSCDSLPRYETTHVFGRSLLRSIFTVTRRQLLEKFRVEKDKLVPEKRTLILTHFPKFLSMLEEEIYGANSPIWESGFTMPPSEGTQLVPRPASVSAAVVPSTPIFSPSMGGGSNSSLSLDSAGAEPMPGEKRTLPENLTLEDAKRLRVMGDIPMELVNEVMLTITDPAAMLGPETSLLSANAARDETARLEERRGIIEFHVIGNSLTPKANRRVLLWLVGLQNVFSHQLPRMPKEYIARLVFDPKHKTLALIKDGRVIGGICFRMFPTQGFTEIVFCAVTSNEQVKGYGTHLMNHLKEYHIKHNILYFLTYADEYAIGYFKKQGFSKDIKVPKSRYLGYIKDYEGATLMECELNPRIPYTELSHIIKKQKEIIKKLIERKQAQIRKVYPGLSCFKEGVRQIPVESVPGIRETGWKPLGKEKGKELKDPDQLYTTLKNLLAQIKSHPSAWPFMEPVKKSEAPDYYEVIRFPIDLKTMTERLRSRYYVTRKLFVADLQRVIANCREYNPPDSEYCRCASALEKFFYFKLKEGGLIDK
#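 qHTS, 1536-well. 20nM enzyme, pH 7.5 HEPES/EDTA/Tween-20 buffer; 15 min compound preinc., RT. Start: 75uM H3(1-25), 70uM AcCoA, 50uM ThioGlo1. Read Ex340/Em540 at t=0 (autofluorescence flag) and t=20 min.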
# PLK1 PBD inh: PLK1 (human) polo-box domain binding inhibition | P53350 | Potency, µM, hits mostly inhibitors | 2.8% of 360,000 active | Plk1 PBD binding of FITC phosphopeptide, fluorescence polarization; further: series mostly up to about 57 µM; nearly all actives have a fitted effect of over 65% in size
# Numbers stand for hits; 0 = inactive; ? = inconclusive; - = no result shown; [ ] = another dose, or the depositor's remark. The call rests on the fitted dose curve; in most records, active means well fitted curve in the direction sought with a large enough effect; inconclusive means small, poorly fitted or top-dose-only effect, or another doubt; inactive means no such curve, though single readings can be large; an effect the other way counts as inactive or inconclusive.
SMILES,TDP1 block,DT40 TDP1 CPT,TDP1 cell noCPT,VDR inhibitor,GCN5L2 inh,PLK1 PBD inh
Cc1cc(C)n(CCc2nc(-c3ccc(F)cc3)cs2)n1,0,?,?,0,0,0
COc1ccc(NCc2cccnc2)cc1,0,0,0,0,0,0
CCN1CCN(C(=O)c2sc3ncnc(NCC4CCCO4)c3c2C)CC1 (stereo not given),-,0,0,-,-,-
COC(=O)N1C(C2CC2)=Cc2ccccc2C1CC(C)=O (stereo not given),0,-,-,0,-,-
O=C1[C@@H]2[C@@H]3C[C@@H]([C@H]4ON=C(c5ccc(Cl)cc5)[C@@H]34)[C@@H]2C(=O)N1C1CCCCC1,0,16µM,9.2µM,0,0,0
COc1ccccc1CNC(=O)C(CC(C)C)N1Cc2ccccc2C1=O (stereo not given),0,9.2µM,21µM,0,0,-
Cc1cccc(CSc2ncc(Cl)c(C(=O)Nc3nnc(C)s3)n2)c1,0,0,0,0,0,-
CC(=O)Nc1ccc(-c2ccnc3c2CC(C)(C(=O)NCc2ccc(N(C)C)cc2)O3)cc1 (stereo not given),-,?,?,-,-,0
C=CCN(c1cccc(C(F)(F)F)c1)S(=O)(=O)c1cccc(C(=O)OCC(=O)Nc2ccccc2)c1,0,0,0,0,0,0
N=C1C(c2ccccc2)=C(O)CN1c1cccc(S(=O)(=O)N2CCOCC2)c1,-,?,0,?,0,17µM
COc1cc(F)c(S(=O)(=O)N2CCN(S(=O)(=O)c3ccc(N)cc3)CC2)c(F)c1,0,-,-,-,-,-
COc1cccc(C=NNc2nnc(NN=Cc3cccc(OC)c3OC)c3ccccc23)c1OC,-,23.1µM,20.6µM,0,-,0
CCOC(=O)[C@]12CCC=C1N(CCC1=CCCCC1)C(=O)[C@H](CC(=O)NCc1cccs1)C2,-,?,?,-,-,0
CCOC(=O)c1c(COc2ccccc2)oc2ccc(O)cc12,0,0,0,0,0,0
CC(=O)Nc1ccc(-c2ccnc3c2CC(C(=O)Nc2ccc(Cl)c(C(F)(F)F)c2)O3)cc1 (stereo not given),-,21µM,?,-,-,0
CCCCN(CC)CCNC(=O)C1CCN(S(=O)(=O)c2cccc3nsnc23)CC1,0,0,0,0,0,0
CCOC(=O)C1(Cc2ccc(OC)cc2)CCN(C(=O)C2=CCCC2)CC1,0,?,18µM,0,0,0
CCCC(=O)Nc1cc(C(=O)O)ccc1S(=O)(=O)c1ccc(Cl)cc1,0,0,0,0,0,0
CC(C)(C)C1CCc2nc(NC(=O)COc3ccc(F)cc3)sc2C1 (stereo not given),0,?,21µM,0,0,-
COC(=O)C1(Cc2ccc3c(c2)CCC3)Cc2ccc3c(c2C1=O)CCC3 (stereo not given),-,21µM,?,0,-,0
CCOc1ccc(NC(=O)CN2C(=O)C3CCCN3C2=O)cc1 (stereo not given),0,0,0,0,0,24µM
COc1ccc(C(=O)Nc2nc3ccccc3s2)c(OC)c1,0,?,21µM,?,0,3.4µM
Cc1ccc(-c2nc(NCCCO)c3ccccc3n2)cc1,0,?,?,0,0,0
O=C(Nc1ccc(CN2CCCCC2)cc1)Nc1ccc(Br)cc1Cl,0,18.4µM,16.4µM,0,0,0
COCCCNc1ncnc2sc3c(c12)CCC(C)C3 (stereo not given),0,?,23.1µM,0,0,0
O=C(C=Cc1ccccc1Cl)c1ccccc1,-,?,16µM,35µM,-,0
Cc1ccc(-c2nc(C)c(CCNC(=O)c3ccco3)s2)cc1,0,-,-,0,0,-
O=C(CCc1nnc2n(Cc3ccc(F)cc3)c(=O)c3ccccc3n12)N1CCN(c2ccccn2)CC1,0,?,20.6µM,0,0,0
